Assay [1] is described as follows: qHTS RealTime-Glo MT Cell Viability Assay in HEK293 cells - 40 hour (AID 1224874). Note: nearly all actives have a fitted effect of over 50% in size. Note: potency is the fitted concentration of half-maximal effect. As to conditions: RealTime-Glo luminescence; max response: stronger effect = lower value. The procedure, abridged:
(§1)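 Measured as luminescence from the same continuously cultured HEK293 wells at successive time points (0, 8, 16, 24, 32, 40 h) after compound addition. Reagent present from seeding; dosing at 5 h; incubation 37 C.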
For orientation: Quantitative high-throughput screening tests each substance at several concentrations.

A short description of assay [2]: A CellTox Green Cytotoxicity Assay to monitor cytotoxicity in HEK293 cells - 24 hour (AID 1224875). Note: nearly all actives have a fitted effect of over 45% in size. Note: potency is the fitted concentration of half-maximal effect. An outline of the steps: (§2)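 Homogeneous no-lysis format: HEK293 cell suspension mixed with CellTox Green reagent, seeded, incubated 5 h at 37 C/5% CO2, then dosed by pintool with compound in DMSO.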
A short description of assay [3]: A CellTox Green Cytotoxicity Assay to monitor cytotoxicity in HepG2 cells - 16 hour (AID 1224876). Note: nearly all actives have a fitted effect of over 45% in size. Note: potency is the fitted concentration of half-maximal effect. An outline of the steps:
(§3)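 Fluorescent DNA-binding dye, 600 HepG2 cells/well, 5 h preincubation then compound in DMSO; same plates read at 0–40 h, 37 C.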

Assay [4] can be described thus: A CellTox Green Cytotoxicity Assay to monitor cytotoxicity in HepG2 cells - 24 hour (AID 1224878). Note: nearly all actives have a fitted effect of over 45% in size. Note: potency is the fitted concentration of half-maximal effect. The procedure, abridged: as §3
Assay [5] in a line: A CellTox Green Cytotoxicity Assay to monitor cytotoxicity in HepG2 cells - 40 hour (AID 1224879). Note: nearly all actives have a fitted effect of over 40% in size. Note: potency is the fitted concentration of half-maximal effect. An outline of the steps:
as §3

The nature of assay [6]: qHTS RealTime-Glo MT Cell Viability Assay in HEK293 cells - 0 hour (AID 1224880). Note: top concentration of the series differs between compounds; nearly all actives have a fitted effect of over 45% in size. An outline of the steps:
as §1

Assay [7] can be described thus: A CellTox Green Cytotoxicity Assay to monitor cytotoxicity in HEK293 cells - 32 hour (AID 1224881). Note: nearly all actives have a fitted effect of over 40% in size. Note: potency is the fitted concentration of half-maximal effect. The procedure, abridged: as §2
The nature of assay [8]: A CellTox Green Cytotoxicity Assay to monitor cytotoxicity in HepG2 cells - 32 hour (AID 1224883). Note: nearly all actives have a fitted effect of over 50% in size. Note: potency is the fitted concentration of half-maximal effect. An outline of the steps:
as §3

Assay [9] is described as follows: A CellTox Green Cytotoxicity Assay to monitor cytotoxicity in HEK293 cells - 8 hour (AID 1224884). Note: nearly all actives have a fitted effect of over 35% in size. Note: potency is the fitted concentration of half-maximal effect. An outline of the steps:
as §2

Assay [10] is described as follows: qHTS RealTime-Glo MT Cell Viability Assay in HEK293 cells - 24 hour (AID 1224886). Note: nearly all actives have a fitted effect of over 50% in size. Note: potency is the fitted concentration of half-maximal effect. The procedure, abridged:
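Cells + reagent dispensed (600 cells/well, HEK293) → 5 h at 37 C/5% CO2 → 23 nL compound in DMSO pinned → 40 h at 37 C → luminescence read at 0, 8, 16, 24, 32, 40 h.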

The nature of assay [11]: qHTS RealTime-Glo MT Cell Viability Assay in HEK293 cells - 8 hour (AID 1224887). Note: nearly all actives have a fitted effect of over 50% in size. Note: potency is the fitted concentration of half-maximal effect. An outline of the steps: as §1
Assay [12] in a line: A CellTox Green Cytotoxicity Assay to monitor cytotoxicity in HEK293 cells - 16 hour (AID 1224888). Note: nearly all actives have a fitted effect of over 35% in size. An outline of the steps: as §2
Assay [13] in a line: qHTS RealTime-Glo MT Cell Viability Assay in HepG2 cells - 0 hour (AID 1224889). Note: nearly all actives have a fitted effect of over 50% in size. The procedure, abridged: (§4)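 Real-time, nonlytic viability: 600 HepG2 cells/well mixed with NanoLuc enzyme plus prosubstrate; 5 h settle, compound (DMSO) added by pintool; luminescence monitored over 40 h at 37 C.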
Assay [14] in a line: A CellTox Green Cytotoxicity Assay to monitor cytotoxicity in HepG2 cells - 8 hour (AID 1224890). Note: nearly all actives have a fitted effect of over 45% in size. Note: potency is the fitted concentration of half-maximal effect. An outline of the steps:
as §3

The nature of assay [15]: qHTS assay to identify small molecule antagonists of the androgen receptor (AR) signaling pathway using the MDA cell line in the presence of 0.5 nM R1881 - cell viability counter screen (AID 1259242). Note: nearly all actives have a fitted effect of over 45% in size. Note: potency is the fitted concentration of half-maximal effect. An outline of the steps:
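Human breast carcinoma MDA-kb2 cells, cultured without CO2, receive compounds alongside 0.5 nM (final) R1881 agonist. After 16 hr at 37C, viability is taken as live-cell protease signal.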

The nature of assay [16]: qHTS RealTime-Glo MT Cell Viability Assay in HepG2 cells - 8 hour (AID 1224873). Note: nearly all actives have a fitted effect of over 55% in size. An outline of the steps: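 HepG2 cells (600/well) mixed with RealTime-Glo MT reagent, settled 5 h at 37 C/5% CO2 before compound addition. Nonlytic NanoLuc luminescence from viable-cell prosubstrate reduction read repeatedly during 40 h treatment at 37 C.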
A short description of assay [17]: qHTS RealTime-Glo MT Cell Viability Assay in HepG2 cells - 32 hour (AID 1224877). Note: nearly all actives have a fitted effect of over 55% in size. Note: potency is the fitted concentration of half-maximal effect. An outline of the steps:
as §4

Assay [18] in a line: qHTS RealTime-Glo MT Cell Viability Assay in HepG2 cells - 16 hour (AID 1224885). Note: nearly all actives have a fitted effect of over 50% in size. An outline of the steps:
as §4

Assay [19] in a line: qHTS assay to identify small molecule antagonists of the estrogen receptor alpha (ER-alpha) signaling pathway using the BG1 cell line in the presence of 0.1 nM 17-beta-estradiol - cell viability counter screen (AID 1259241). Note: nearly all actives have a fitted effect of over 40% in size. Note: potency is the fitted concentration of half-maximal effect. The procedure, abridged: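 VM7Luc4E2 cells (endogenous ER-alpha, 4×ERE-luciferase), hormone-starved 5 days in charcoal-stripped FBS, were treated with compounds plus 0.1 nM 17beta-estradiol for 22 hr at 37C; viability read in same wells as CellTiter-Fluor live-cell protease fluorescence.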

Assay [20] in a line: A CellTox Green Cytotoxicity Assay to monitor cytotoxicity in HepG2 cells - 0 hour (AID 1224882). Note: nearly all actives have a fitted effect of over 35% in size. An outline of the steps:
as §3

Experimental findings from PubChem BioAssay (Tox21) are described below.

Values joined by “and” are separate entries in the source; they are usually repeats but may differ in a detail not shown here. Identical values can stand only once. Inconclusive results are not listed. A structure can be active in one record and inactive in another. Active and inactive are the calls of the source. Calls come from the whole dose curve; as a rule, active = well fitted curve in the direction sought with a large enough effect in the repeat runs; inconclusive = weak or mixed curves; inactive = no such curve, though single readings can be large; an effect the other way counts as inactive or inconclusive.
% is set by controls: 0 for no effect and ±100 for the full control effect.

Consider `BrC1CCC(Br)C(Br)CCC(Br)C(Br)CCC1Br` (stereo not drawn), for which, in assay [1], the max response was -14.3% (inactive). Further, the Potency entry in [2], in assay [3], in [4], in assay [5], in assay [6] and in [7] was “inactive” each time. Further, the Potency entry in [8], in [9], in [10], in [11], in [12] and in assay [13] was “inactive” each time. In addition, the Potency entry in [14] and in [15] was “inactive” each time.

As for `COC(=O)/C=C/c1ccccc1`, the Potency result in [16], in assay [3], in assay [17], in [4], in assay [5] and in assay [6] was “inactive” in each case. Moreover, the Potency result in [8], in assay [18], in assay [10], in [11], in [13] and in [14] was “inactive” in each case. The Potency entry in assay [19] and in [15] was “inactive” each time. In addition, the max response in assay [1] was -2.16% (inactive). Further, the Potency entry in assay [7] was “inactive and 21.9 µM (active)”; in assay [9] it was “inactive and 34.7 µM (active)”.

`CCC(C)(C)C(=O)O[C@H]1C[C@@H](C)C=C2C=C[C@H](C)[C@H](CC[C@@H]3C[C@@H](O)CC(=O)O3)[C@H]21`: the Potency entry in [2], in assay [7], in assay [20], in assay [9], in [12] and in [19] was “inactive” throughout. Further, the Potency entry in assay [15] was “inactive”. The Potency is 24.5 µM (active) and 9.52 µM (active) in assay [5]; 38.9 µM (active) and 9.52 µM (active) in assay [8].

Take `CC(C)CCCCCCc1ccc(O)cc1`: the Potency in assay [1] is 1.25 µM (active); in assay [2], 28 µM (active) and 38.9 µM (active); in assay [3] it was 44.4 µM (active) and 27.5 µM (active); in assay [17], 19.8 µM (active) and inactive; in [4], 22.3 µM (active) and 38.9 µM (active); in assay [5], 14 µM (active) and 43.6 µM (active). Moreover, the Potency is 22.3 µM (active) and 38.9 µM (active) in [7]; 19.8 µM (active) and 43.6 µM (active) in [8]; 39.6 µM (active) in assay [9]; 4.44 µM (active) in assay [10]; 19.8 µM (active) in [11]; 25 µM (active) and 43.6 µM (active) in [14]. Moreover, the Potency in assay [15] was 6.98 µM (active) and inactive. Further, the Potency entry in [6], in assay [20], in assay [18] and in assay [13] was “inactive” throughout.

As for `N[C@@H]1CONC1=O`, the Potency entry in [16], in assay [2], in [17], in assay [6], in assay [7] and in assay [9] was “inactive” in each case. The Potency result in assay [18], in assay [10], in assay [11], in assay [12], in assay [13] and in [15] was “inactive” each time.

Take `O=C1CC2(CCCC2)CC(=O)N1CCCCN1CCN(c2ncccn2)CC1`: the Potency entry in assay [16], in assay [2], in [17], in [4], in [6] and in assay [7] was “inactive” throughout. Further, the Potency result in assay [9], in assay [18], in assay [11], in assay [12], in [13] and in assay [15] was “inactive” each time. Further, the Potency in [1] is 27.5 µM (active); in assay [5], 38.9 µM (active) and inactive; in assay [8], 43.6 µM (active) and inactive; in assay [10] it was 49 µM (active) and inactive.

For `Cc1c(O)cccc1C(=O)N[C@@H](CSc1ccccc1)[C@H](O)CN1C[C@H]2CCCC[C@H]2C[C@H]1C(=O)NC(C)(C)C`, the Potency entry in assay [16], in assay [2], in assay [17], in assay [4], in assay [6] and in assay [7] was “inactive” each time. Besides, the Potency entry in assay [9], in assay [11], in assay [12], in [13] and in [14] was “inactive” in each case. Further, the Potency in assay [1] is 13.4 µM (active); in assay [5], 42.5 µM (active) and 10.7 µM (active); in assay [8] it was 12 µM (active); in assay [10], 21.3 µM (active); in assay [19], 8.41 µM (active) and 15 µM (active); in [15], 59.5 µM (active) and 26.6 µM (active).
